From PubChem BioAssay (NCI)
Compounds without any hit were thinned out: in the full panel of roughly 83,000, 20% have a hit.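 Single-dose data. Exposure time 48 hours. Values below 10 considered active.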 Values without a mark were called inactive. Activity calls are given as the source filed them.

What was measured:
Assay in all cases: NCI-60 one-dose screen, 48 h (100 = growth as untreated, 0 = no growth, -100 = all killed)
Details in all cases: 10 µM unless noted
HCT-15 colon = test system: HCT-15 colon
HT29 colon = test system: HT29 colon
SNB-75 CNS = test system: SNB-75 CNS
SNB-19 CNS = test system: SNB-19 CNS
U251 CNS = test system: U251 CNS
PC-3 prostate = test system: PC-3 prostate
SK-MEL-5 melanoma = test system: SK-MEL-5 melanoma
UACC-62 melanoma = test system: UACC-62 melanoma
LOX IMVI melanoma = test system: LOX IMVI melanoma
SK-MEL-2 melanoma = test system: SK-MEL-2 melanoma
EKVX NSCLC = test system: EKVX NSCLC
SN12C renal = test system: SN12C renal
UO-31 renal = test system: UO-31 renal
TK-10 renal = test system: TK-10 renal
ACHN renal = test system: ACHN renal
CAKI-1 renal = test system: CAKI-1 renal
A498 renal = test system: A498 renal
CCRF-CEM leukemia = test system: CCRF-CEM leukemia
MOLT-4 leukemia = test system: MOLT-4 leukemia
SK-MEL-28 melanoma = test system: SK-MEL-28 melanoma

| Compound | growth (HCT-15 colon) | growth (HT29 colon) | growth (SNB-75 CNS) | growth (SNB-19 CNS) | growth (U251 CNS) | growth (PC-3 prostate) [%] | growth (SK-MEL-5 melanoma) | growth (UACC-62 melanoma) [%] | growth (LOX IMVI melanoma) | growth (SK-MEL-2 melanoma) [%] | growth (EKVX NSCLC) [%] | growth (SN12C renal) | growth (UO-31 renal) [%] | growth (TK-10 renal) [%] | growth (ACHN renal) [%] | growth (CAKI-1 renal) | growth (A498 renal) [%] | growth (CCRF-CEM leukemia) | growth (MOLT-4 leukemia) | growth (SK-MEL-28 melanoma) [%] |
| --- | --- | --- | --- | --- | --- | --- | --- | --- | --- | --- | --- | --- | --- | --- | --- | --- | --- | --- | --- | --- |
| C=CCSc1nnc(-c2ccc(-c3nc4ccccc4[nH]3)cc2)o1 | 51.3% | 69.5% | 74% | 79.7% | 84% | 57.5 | 50.6% | 73.9 | 73.9% | 95 | 71.5 | 83.8% | 56.1 | 87.7 | 78.1 | 63.9% | 113 | 32.6% | 38.1% |  |
| COc1ccc(NC(=O)Cn2c(/C=C/c3ccc([N+](=O)[O-])cc3)nc3ccccc3c2=O)cc1 | 73.7% | 85.5% | -32.7% (active) | 32.2% | 32.2% | 89.7 | 52.6% | 73.2 |  | 78.9 | 74.4 | 62.3% | 22.9 | 25.5 | 51.9 | 63.2% | 85.8 | 103% | 114% | 80.8 |
| O=C1/C(=C/C=C/c2ccco2)SC(=S)N1CC(=S)C1C=CS(=O)(=O)C1 (stereo not given) | 75.6% | 109% | 93.5% | 95.2% | 88.7% | 96.7 | 86.8% | 74.4 |  | 88.1 | 94 | 81.2% | 84.1 | 126 | 100 | 107% | 141 | 45.9% | 68.8% | 93.9 |
| COc1ccc(-c2nc3ccccc3n2CC(=O)N=Nc2c(O)[nH]c3ccc(OC)cc23)cc1 | 43.7% | 0.298% (active) | 73% | 95.1% | 96.6% | 64.8 | 22.9% | 81.6 | 56.8% | 23.9 | 77.8 | 58.7% | 68.5 | 43.8 | 10.1 | -53.5% (active) | 88.3 | 62.9% | 35.8% |  |
| COc1ccc2ccccc2c1/C=C1\SC(=Nc2ccc(O)cc2)NC1=O | 4.61% (active) | 0.351% (active) | 77.7% | 24.5% | 5.13% (active) | 21.5 | -53.6% (active) | 16.4 |  | 27.1 | 15.8 | 6.03% (active) | 17.7 | 36.9 | 17 | 9.94% (active) | 93.5 | 2.89% (active) | 9.45% (active) | 52.7 |
| O=C(NNC(=O)c1ccc(OCc2nc3ccc(Cl)cc3[nH]2)cc1)Nc1ccc(Cl)c(C(F)(F)F)c1 | 97.6% | 68.2% | 59.8% | 61.1% | 30.7% | 33.3 | 70.4% | 61.4 | 48.2% |  | 69.6 | 64.9% | 82.8 | 116 | 75.3 | 81% | 154 | 48.9% | 60.6% |  |
| O=C(CSc1nnc(-c2ccc(-c3nc4ccccc4[nH]3)cc2)o1)Nc1ccccc1 | 55.5% | 70.7% | 46.6% | 3.01% (active) | -61% (active) | 86.2 | 82.7% | 92.1 | 3.54% (active) | 91.4 | 93.9 | 79.7% | 104 | 106 | 23.1 | 86% | 130 | 59% | 27.4% |  |
| O=C(O)CC1S/C(=N/N=C/c2nc3ccccc3s2)NC1=O (stereo not given) | 76.5% | 114% | 96.9% | 96.3% | 89.8% | 103 | 96.9% | 114 | 100% |  | 54.7 | 101% | 52.7 | 104 | 78.3 | 77.3% | 155 | 93% | 95.2% |  |
